Inconclusive results are not listed. Entries that show only a call come without a potency. The source made the active and inactive calls. Calls follow the shape of the dose curve; as a rule, active = well fitted inhibition curve with a large enough effect; inconclusive = small, poorly fitted or top-dose-only effect; inactive = no such curve, though single readings can be large or run the other way.
Potency is read from the fitted curve at half-maximal effect.

The experiment is described as follows: Primary fluorescence-based thiol-reactive (MSTI) qHTS assay for identification of artifact compounds. (AID 1845221). Also: nearly all actives have a fitted effect of over 65% in size.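 As to activity change, negative = thiol reactive: thiol-reactive compounds lower the probe fluorescence signal.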 Conditions: MSTI thiol-reactivity probe, 1 h; series mostly up to 53.8 µM. The essentials:
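MSTI probe at 4 uM final in 2% DMSO/PBS pH 7.4; compounds, 1 h at room temperature in dark. Fluorescence Ex/Em 525/598 nm, normalised to Acetyl-MSTI and MSTI, fitted to 4-parameter Hill.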
For `C=C1C(OC(C)=O)C(=O)C2C(C)(C)C(OC(C)=O)CCC2(C)C1CC(OC(C)=O)/C(C)=C/COC(C)=O` (stereo not given), the Potency result is “inactive”. With `COC1CC(=O)CCC(C)OC(=O)CC1O` (stereo not given), the Potency result is “inactive”.

In the case of `C[C@@H](Nc1cc(NS(=O)(=O)N2CCC2)nc(SCc2cccc(F)c2F)n1)[C@@H](O)CO`, the Potency entry was “inactive”.

On to `COc1ccc(C[C@H](N)C(=O)N[C@H]2[C@@H](O)[C@H](n3cnc4c(N(C)C)ncnc43)O[C@@H]2CO)cc1`, for which the Potency entry was “inactive”. The same measure, in the same setting: with `Cn1c(=O)c2nc(/C=C/c3cccc(Cl)c3)n(C)c2n(C)c1=O` the entry was “inactive”; with `Clc1ccc2c(c1)C1=NCCN1c1c(-c3noc(C4CC4)n3)ncn1-2`, “inactive”. Turning to `CC(=O)OC[C@@]12[C@H](O)C[C@]3(C)C(=CCC4[C@@]5(C)CC[C@H](O[C@@H]6O[C@H](C(=O)O)[C@@H](O[C@@H]7O[C@H](CO)[C@@H](O)[C@H](O)[C@H]7O)[C@H](O)[C@H]6O[C@@H]6O[C@H](CO)[C@@H](O)[C@H](O)[C@H]6O)[C@](C)(CO)C5CC[C@]43C)[C@@H]1CC(C)(C)[C@@H](OC(C)=O)[C@@H]2O` (stereo not given in full), the activity change, negative = thiol reactive is 182% [at 11.5 µM] (inactive).

Take `C=C1CCC2C(C)(C)CC(=O)CC2(C)C1CCC(C)CCOC(C)=O` (stereo not given): the Potency result is “inactive”. On the same count and under the same terms, with `CC(=O)C1CCC2(C)C3=C(CCC12C)C1(C)CCC(=O)C(C)(C)C1CC3` (stereo not given) the entry was “inactive”.

With `CC(=O)c1c(O)cc2c(c1C)C(=O)CC(O)C2` (stereo not given), the Potency was 10.6 µM (active).

Turning to `CC(C)(C)NCc1cc(Nc2ccnc3cc(Cl)ccc23)c2c(c1O)CCCC2`, the activity change, negative = thiol reactive is -13.7% [at 0.461 µM] (inactive). In the case of `COc1c(C)c(OCC=C(C)C)cc2c1C(=O)NC2=O`, the Potency entry is “inactive”. As to `CC1(C)CC2C(O)C3=C(CC(C)(O)C2C1)C(=O)OC3O` (stereo not given), the Potency result is “inactive”. On to `FC(F)(F)c1cc(C(F)(F)F)c2ccc3nc(-c4nnco4)cn3c2n1`, for which the Potency entry was “inactive”. Consider `CC(C)(O)c1ccc2c(c1)C(=O)CC1[C@](C)(CO)CCC[C@]21C` (stereo not given in full), for which the Potency is 13.1 µM (active). Turning to `CC(=O)O[C@@H]1[C@H](O[C@@H]2O[C@H](CO)[C@@H](O)[C@H](O)[C@H]2O)[C@@H](O[C@@H]2O[C@@H](C)[C@H](O)[C@@H](O[C@@H]3O[C@H](CO)[C@@H](O)[C@H](O)[C@H]3O)[C@H]2O)[C@H](OC(=O)C23CCC4(C)C(=CCC5C6(C)CC(O)C(O[C@@H]7O[C@H](C(=O)O)[C@@H](O)[C@H](O)[C@H]7O)C(C)(C(=O)O)C6CCC54C)C2CC(C)(C)CC3O)O[C@@H]1C` (stereo not given in full), the activity change, negative = thiol reactive was 205% [at 11.5 µM] (inactive).

Regarding `CC(=O)NCCCCn1c2c(c3ccccc31)C(=O)NCC2`, the Potency entry is “inactive”. Same read-out and setting: to `CCn1nnnc1NCc1ccc(C(C)C)cc1` belongs “inactive”; to `CCCCNC(=O)[C@@H]1Cc2ccccc2N1C(=O)[C@@H](N)CC`, “inactive”; to `CNc1nc(Nc2cnn([C@H]3CCN(C4COC4)C[C@@H]3F)c2Cl)ncc1C(F)(F)F`, “inactive”. Still for that read-out and setting: with `CC[C@H](C)/C=C(C)/C=C/C(=O)Cc1cc(O)c(C)c(O)c1C=O` the figure was 14.7 µM (active); with `Cc1cc(C)cc(NC(=O)Cc2ccc(OC(C)(C)C(=O)O)cc2)c1`, “inactive”; with `CCOc1ccc(-c2ccc(Cn3c(CC(C)(C)C(=O)O)c(SC(C)(C)C)c4cc(OCc5ccc(C)cn5)ccc43)cc2)cn1`, “inactive”. On the same count and under the same terms, to `Cc1[nH]cnc1C1CCN(c2nc3cccc4c3n2CCC4=O)CC1` belongs “inactive”; to `O=C(/C=C/c1ccccc1)OCC1=CC[C@@H]2C(C(=O)O)=CO[C@@H](O[C@@H]3O[C@H](CO)[C@@H](O)[C@H](O)[C@H]3O)[C@H]12`, “inactive”.

As to `CCOC(=O)[C@H]1O[C@@H]1C(=O)N[C@@H](CC(C)C)C(=O)NCCC(C)C`, the Potency result is “inactive”. In the case of `CC(=O)OCCC(C)CCC1C(C)(O)CCC2C(C)(C)CCCC21C` (stereo not given), the Potency entry is “inactive”. Regarding `CO/N=C(/C(=O)N[C@@H]1C(=O)N2C(C(=O)O)=C(CSC(=O)c3ccco3)CS[C@H]12)c1csc(N)n1`, the Potency entry was “inactive”. `CCC(=O)O[C@]1(C(=O)CCl)[C@@H](C)C[C@H]2[C@@H]3C[C@H](F)C4=CC(=O)C=C[C@]4(C)[C@@]3(F)[C@@H](O)C[C@@]21C`: the Potency entry is “inactive”.

Regarding `COc1cccc2c1CCC[C@H]2CN(C)CCc1ccc2ccoc2c1`, the Potency result was “inactive”. Regarding `CC(C)[C@@H](C)/C=C/[C@@H](C)[C@H]1CC[C@H]2C3=CC=C4C[C@@H](O)CC[C@]4(C)[C@H]3CC[C@]12C`, the Potency result was “inactive”.

Consider `CC1=CC(=O)CC(C)(CO[C@@H]2O[C@H](CO)[C@@H](O)[C@H](O)[C@H]2O)C1(O)/C=C/C(C)=C/C(=O)O` (stereo not given in full), for which the Potency was 13 µM (active). Consider `COC(=O)[C@H](CC1C=NC=N1)NCC12CC3CC(CC(C3)C1)C2` (stereo not given in full), for which the Potency entry is “inactive”. Regarding `CC(CO[C@@H]1O[C@H](COC(=O)/C=C/c2ccc(O)c(O)c2)[C@@H](O)[C@H](O)[C@H]1O)C1(O)COC(=O)C1` (stereo not given in full), the Potency is 1.84 µM (active). As to `O=C1NC(Cc2ccc(O)cc2)C(=O)N2CCCC12` (stereo not given), the Potency entry was “inactive”. Consider `CC1=C2CC3OC3(C)CCC3OC3(C)CC2OC1=O` (stereo not given), for which the Potency result was “inactive”. As to `COC(=O)[C@H](OC(C)=O)[C@H]1C(C)(C)C(=O)[C@H]2CC3=C4CC(=O)O[C@@H](c5ccoc5)[C@]4(C)CCC3[C@@]1(C)C2=O` (stereo not given in full), the Potency result was “inactive”. On to `COc1cc(/C=C/C(=O)OC2CC(OC(C)=O)C(OC(C)=O)C3C2CCC2C(=O)OC(c4ccoc4)CC23C)ccc1O[C@@H]1O[C@H](CO)[C@@H](O)[C@H](O)[C@H]1O` (stereo not given in full), for which the Potency entry was “inactive”. Turning to `CC(=O)O[C@@H]1[C@H](O[C@@H]2OC[C@](O)(CO)[C@H]2O)[C@@H](O[C@@H]2O[C@@H](C)[C@H](O)[C@@H](O)[C@H]2O)[C@H](OC(=O)[C@]23CCC(C)(C)C[C@H]2C2=CCC4[C@@]5(C)C[C@H](O)[C@H](O[C@@H]6O[C@H](C(=O)O)[C@@H](O)[C@H](O)[C@H]6O)[C@@](C)(C(=O)O)C5CC[C@@]4(C)[C@]2(C)CC3)O[C@@H]1C` (stereo not given in full), the activity change, negative = thiol reactive is 279% [at 11.5 µM] (inactive). For the compound `Cc1ncc([N+](=O)[O-])n1CC(O)CN1CCOCC1` (stereo not given), the Potency result is “inactive”.

The values are drawn from PubChem BioAssay (NCATS).
